Source: PubChem BioAssay (NCI)
Compounds without any hit were thinned out: in the full panel of roughly 83,000, 20% have a hit.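 Negative percent growth values reflect cell death: -40 means 40% of the cells present at the start died, and -100 means all died.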 Active and inactive are the calls of the source. Rule for the calls: active = growth percent below 10; inactive = the rest.

What was measured:
Test in all cases: NCI-60 one-dose screen, 48 h (100 = growth as untreated, 0 = no growth, -100 = all killed)
Conditions in all cases: 10 µM unless noted
SR leukemia = test system: SR leukemia
RPMI-8226 leukemia = test system: RPMI-8226 leukemia
OVCAR-8 ovarian = test system: OVCAR-8 ovarian
OVCAR-5 ovarian = test system: OVCAR-5 ovarian
OVCAR-4 ovarian = test system: OVCAR-4 ovarian
SK-OV-3 ovarian = test system: SK-OV-3 ovarian
IGROV1 ovarian = test system: IGROV1 ovarian
OVCAR-3 ovarian = test system: OVCAR-3 ovarian
HS 578T breast = test system: HS 578T breast
NCI/ADR-RES ovarian = test system: NCI/ADR-RES ovarian

Measured: growth

CNC(=O)c1ccccc1Nc1nc(Nc2cc(OC)c(OC)c(OC)c2)ncc1Br
inactive: RPMI-8226 leukemia 41.5% | OVCAR-5 ovarian 13.3%
active: SR leukemia 6.27% | OVCAR-8 ovarian -20.3% | OVCAR-4 ovarian -34.5% | SK-OV-3 ovarian -77.2% | IGROV1 ovarian 4.34% | OVCAR-3 ovarian -6.51% | HS 578T breast -3.22% | NCI/ADR-RES ovarian -10.7%

COc1ccccc1N(C(C)=O)C1=C(Cl)C(=O)c2ccccc2C1=O
inactive: OVCAR-8 ovarian 19.1% | OVCAR-5 ovarian 23.1% | OVCAR-4 ovarian 22.4% | SK-OV-3 ovarian 17.6% | IGROV1 ovarian 13.8% | HS 578T breast 42.7%
active: SR leukemia -13.9% | RPMI-8226 leukemia -19.2% | OVCAR-3 ovarian -23.3% | NCI/ADR-RES ovarian 0.618%

CCN(CC)CCN1C(=O)c2c(c(C)c3c(oc4ccc(O)cc43)c2C)C1=O
inactive: SR leukemia 28.5% | OVCAR-5 ovarian 97.6% | OVCAR-4 ovarian 14.9% | SK-OV-3 ovarian 101% | HS 578T breast 72.9% | NCI/ADR-RES ovarian 21.7%
active: RPMI-8226 leukemia -37.3% | OVCAR-8 ovarian -5.2% | IGROV1 ovarian 1.64% | OVCAR-3 ovarian -68.2%

Cc1ccc(/C=C/C(=O)c2ccc(-n3cc(CN4CCN(c5cc6c(cc5F)c(=O)c(C(=O)O)cn6C5CC5)CC4)nn3)cc2)cc1
inactive: SR leukemia 63.2% | RPMI-8226 leukemia 44.3% | OVCAR-8 ovarian 62.5% | OVCAR-5 ovarian 109% | OVCAR-4 ovarian 94.8% | SK-OV-3 ovarian 84.7% | IGROV1 ovarian 69.9% | OVCAR-3 ovarian 96% | HS 578T breast 80.5% | NCI/ADR-RES ovarian 103%

Cn1cc(-c2csc(-c3cn(CCCN4CCOCC4)c4ccccc34)n2)c2cccnc21
inactive: SR leukemia 58.9% | RPMI-8226 leukemia 59.5% | OVCAR-8 ovarian 82.6% | OVCAR-5 ovarian 84.7% | OVCAR-4 ovarian 97.8% | SK-OV-3 ovarian 102% | IGROV1 ovarian 98.6% | OVCAR-3 ovarian 96.3% | HS 578T breast 88% | NCI/ADR-RES ovarian 91%

N#C/C(=C\c1cn(Cc2ccccc2)c2ccccc12)C(=O)Nc1ncc(Cc2ccccc2Cl)s1
inactive: RPMI-8226 leukemia 67.6% | HS 578T breast 21.7% | NCI/ADR-RES ovarian 15%
active: SR leukemia 8.65% | OVCAR-8 ovarian 6.09% | OVCAR-5 ovarian -2.57% | OVCAR-4 ovarian -74.6% | SK-OV-3 ovarian 9.54% | IGROV1 ovarian 9.54% | OVCAR-3 ovarian -19.1%

CSc1nn2c(-c3ccc4ccccc4c3)ccnc2c1C#N
inactive: SR leukemia 13.8% | RPMI-8226 leukemia 24.1% | OVCAR-8 ovarian 23% | OVCAR-5 ovarian 46.7% | SK-OV-3 ovarian 12.8% | IGROV1 ovarian 20.5% | HS 578T breast 33.6%
active: OVCAR-4 ovarian 1.79% | OVCAR-3 ovarian -26% | NCI/ADR-RES ovarian 2.07%

C[C@H](CCCC(=O)NCC#CCN1CCN(C)CC1)[C@H]1CC[C@H]2[C@@H]3CC[C@@H]4CC(=O)CC[C@]4(C)[C@H]3CC[C@]12C
inactive: SR leukemia 48.3% | RPMI-8226 leukemia 86.7% | OVCAR-8 ovarian 94.6% | OVCAR-5 ovarian 93.3% | OVCAR-4 ovarian 98.4% | SK-OV-3 ovarian 81.6% | IGROV1 ovarian 92.2% | OVCAR-3 ovarian 91.5% | HS 578T breast 81.8% | NCI/ADR-RES ovarian 93.5%

Cc1ccc(C(=O)c2ccc(CC(=O)N=Nc3c(O)[nH]c4ccc(Br)cc34)n2C)cc1
inactive: SR leukemia 101% | RPMI-8226 leukemia 92.7% | OVCAR-8 ovarian 94.9% | OVCAR-5 ovarian 91.7% | OVCAR-4 ovarian 97.6% | SK-OV-3 ovarian 91.3% | IGROV1 ovarian 77.5% | OVCAR-3 ovarian 105% | HS 578T breast 99.6% | NCI/ADR-RES ovarian 87.7%

O=C(CCl)NNc1nccc(Nc2ccc(S(=O)(=O)Nc3ccncc3)cc2)n1
inactive: SR leukemia 37.1% | RPMI-8226 leukemia 31.3% | OVCAR-8 ovarian 60.4% | OVCAR-5 ovarian 67.7% | OVCAR-4 ovarian 36.8% | SK-OV-3 ovarian 90.5% | IGROV1 ovarian 18.8% | OVCAR-3 ovarian 24.2% | HS 578T breast 49.2% | NCI/ADR-RES ovarian 51%

NC1=Nc2cc(OCCCCN3Cc4ccccc4C3)c(OCC3CC3)cc2C12CCCC2
active: RPMI-8226 leukemia 5.52%
inactive: SR leukemia 11.3% | OVCAR-8 ovarian 45.1% | OVCAR-5 ovarian 65.3% | OVCAR-4 ovarian 39.6% | SK-OV-3 ovarian 93.4% | IGROV1 ovarian 50% | OVCAR-3 ovarian 52.5% | HS 578T breast 53.3% | NCI/ADR-RES ovarian 73.2%

C/C(=N\O)c1ccc(NC(=O)CSc2nnc(-c3cc(-c4ccc(S(N)(=O)=O)cc4)nc4ccccc34)n2-c2ccccc2)cc1
inactive: SR leukemia 24.2% | RPMI-8226 leukemia 34.4% | OVCAR-8 ovarian 59.4% | OVCAR-5 ovarian 96.6% | OVCAR-4 ovarian 91.6% | SK-OV-3 ovarian 108% | IGROV1 ovarian 63% | OVCAR-3 ovarian 78% | HS 578T breast 61.7% | NCI/ADR-RES ovarian 98.9%

O=C(NNc1cnccn1)c1nc2cc(F)ccc2n2cccc12
active: SR leukemia 3.73% | OVCAR-4 ovarian -9.11% | IGROV1 ovarian 9.25% | OVCAR-3 ovarian 3.83% | NCI/ADR-RES ovarian 0.226%
inactive: RPMI-8226 leukemia 12% | OVCAR-8 ovarian 15.7% | OVCAR-5 ovarian 31.2% | SK-OV-3 ovarian 18.4% | HS 578T breast 60.6%

COc1ccc(/C=C/C(=O)c2ccc(NC(=O)CSc3nc4c([nH]3)c(=O)n(C)c(=O)n4C)cc2)cc1OC
inactive: SR leukemia 36.6% | RPMI-8226 leukemia 85.9% | OVCAR-8 ovarian 89.7% | OVCAR-5 ovarian 83.9% | OVCAR-4 ovarian 72.6% | SK-OV-3 ovarian 102% | IGROV1 ovarian 71.3% | OVCAR-3 ovarian 70% | HS 578T breast 81.3% | NCI/ADR-RES ovarian 96.1%

CCOC(=O)C#Cc1c(C(=O)OCC)nnn1Cc1ccc(C(F)(F)F)cc1
inactive: OVCAR-8 ovarian 69% | OVCAR-5 ovarian 91.2% | OVCAR-4 ovarian 67.1% | SK-OV-3 ovarian 99.7% | IGROV1 ovarian 81.8% | OVCAR-3 ovarian 13.6% | HS 578T breast 113% | NCI/ADR-RES ovarian 97.1%
active: SR leukemia -1.42% | RPMI-8226 leukemia 7.43%

O=C(CI)NC(=O)NC(=O)NCc1ccccc1
active: SR leukemia -5.93% | OVCAR-3 ovarian -55.9%
inactive: RPMI-8226 leukemia 29.4% | OVCAR-8 ovarian 56.3% | OVCAR-5 ovarian 44.3% | OVCAR-4 ovarian 30.3% | SK-OV-3 ovarian 104% | IGROV1 ovarian 21.1% | HS 578T breast 102% | NCI/ADR-RES ovarian 71%

O=C(CCCCCCN1CC(=O)N2[C@H](c3ccc(Br)cc3)c3[nH]c4ccccc4c3C[C@@H]2C1=O)NO
inactive: SR leukemia 24% | RPMI-8226 leukemia 18% | OVCAR-8 ovarian 41.2% | OVCAR-5 ovarian 40.5% | OVCAR-4 ovarian 67.5% | SK-OV-3 ovarian 49.5% | IGROV1 ovarian 23.9% | OVCAR-3 ovarian 41.5% | HS 578T breast 53% | NCI/ADR-RES ovarian 89.6%

O=C(/C=C/c1ccccc1)c1ccc(Nc2nc(Nc3ccc(F)cc3)nc(Nc3ccc(Cl)cc3)n2)cc1
inactive: SR leukemia 78.2% | OVCAR-8 ovarian 58.4% | OVCAR-5 ovarian 102% | OVCAR-4 ovarian 90.8% | SK-OV-3 ovarian 103% | IGROV1 ovarian 90.8% | OVCAR-3 ovarian 80.2% | HS 578T breast 99.7% | NCI/ADR-RES ovarian 76.7%
active: RPMI-8226 leukemia -9.92%

COc1ccc(C(=O)N2c3ccccc3Sc3ccccc32)c(C(F)(F)F)c1
active: OVCAR-3 ovarian -1.95% | NCI/ADR-RES ovarian 2.91%
inactive: SR leukemia 16.3% | RPMI-8226 leukemia 14.2% | OVCAR-8 ovarian 14.9% | OVCAR-5 ovarian 44.6% | OVCAR-4 ovarian 47.1% | SK-OV-3 ovarian 34.4% | IGROV1 ovarian 37.9% | HS 578T breast 24.3%

N=C(N)c1ccc(-c2ccc(-c3cc(Cl)cc(Cl)c3)s2)nc1
active: SR leukemia 8.46% | RPMI-8226 leukemia 8.67% | OVCAR-8 ovarian -17.5%
inactive: OVCAR-5 ovarian 93.9% | OVCAR-4 ovarian 59.1% | SK-OV-3 ovarian 84.1% | IGROV1 ovarian 46.7% | OVCAR-3 ovarian 19.8% | HS 578T breast 94% | NCI/ADR-RES ovarian 91.4%

CC/C=C\C[C@H](O)C/C=C1/C(=O)C=C[C@@H]1C/C=C\CCCC(=O)O
inactive: SR leukemia 10.3% | RPMI-8226 leukemia 10.1% | OVCAR-8 ovarian 20% | OVCAR-5 ovarian 128% | OVCAR-4 ovarian 74.8% | SK-OV-3 ovarian 116% | IGROV1 ovarian 99.2% | OVCAR-3 ovarian 14.8% | HS 578T breast 85% | NCI/ADR-RES ovarian 78.3%

COc1cccc(CNc2c3ccccc3nc3ccccc23)c1
active: SR leukemia 8.36%
inactive: RPMI-8226 leukemia 16.7% | OVCAR-8 ovarian 31.9% | OVCAR-5 ovarian 45.9% | OVCAR-4 ovarian 43.6% | SK-OV-3 ovarian 54.7% | IGROV1 ovarian 28.3% | OVCAR-3 ovarian 54.8% | HS 578T breast 55.6% | NCI/ADR-RES ovarian 37.5%

CCCCNc1nnc2n(Cc3ccccc3)c(=O)c3c4c(sc3n12)CCCC4
inactive: RPMI-8226 leukemia 34.4% | OVCAR-8 ovarian 46.2% | OVCAR-5 ovarian 106% | OVCAR-4 ovarian 71.7% | SK-OV-3 ovarian 62.5% | IGROV1 ovarian 46.7% | OVCAR-3 ovarian 49.2% | HS 578T breast 71.5% | NCI/ADR-RES ovarian 55.7%
active: SR leukemia 9.01%

C[n+]1ccc(CCc2c[nH]c3ccccc23)cc1
inactive: SR leukemia 83.8% | RPMI-8226 leukemia 94% | OVCAR-8 ovarian 107% | OVCAR-5 ovarian 86.5% | OVCAR-4 ovarian 99.4% | SK-OV-3 ovarian 77.3% | IGROV1 ovarian 87.7% | OVCAR-3 ovarian 107% | HS 578T breast 104% | NCI/ADR-RES ovarian 105%

CCOC(=O)c1cnc2c(N=Nc3ccc(OC)cc3)c(N)nn2c1N
inactive: SR leukemia 112% | RPMI-8226 leukemia 104% | OVCAR-8 ovarian 102% | OVCAR-5 ovarian 110% | OVCAR-4 ovarian 111% | SK-OV-3 ovarian 108% | IGROV1 ovarian 93.7% | OVCAR-3 ovarian 113% | HS 578T breast 104% | NCI/ADR-RES ovarian 98.9%

CC(C)=CCNc1ncnc2c1ncn2C1OC(CO)C(O)C1O (stereo not given)
inactive: OVCAR-5 ovarian 19.2% [1 mM]
active: SR leukemia 1.23% [1 mM] | RPMI-8226 leukemia -40.1% [1 mM] | OVCAR-8 ovarian -40.8% [1 mM] | OVCAR-4 ovarian -2.16% [1 mM] | SK-OV-3 ovarian -21.5% [1 mM] | IGROV1 ovarian 4.13% [1 mM] | OVCAR-3 ovarian -69.9% [1 mM] | HS 578T breast -16.8% [1 mM] | NCI/ADR-RES ovarian -33.2% [1 mM]
